Consider 38 compounds from PubChem BioAssay (NCATS).

The structures appear in SMILES notation. Where “and” joins values, the source holds several entries; their conditions need not be identical. Identical values can stand only once. Records with an inconclusive call do not appear. Some structures have more than one record in an assay (separate samples or runs), and their calls can disagree. A number with no mark means an inactive call. Calls of active or inactive are those of the source. The call rests on the fitted dose curve; in most records, active means well fitted activation curve with a large enough effect; inconclusive means small, poorly fitted or top-dose-only effect; inactive means no such curve, though single readings can be large or run the other way.
Potency means the concentration at half of the fitted maximal effect.

Chain of Cellular tumor antigen p53 (Homo sapiens) (P04637 whole entry, looked up): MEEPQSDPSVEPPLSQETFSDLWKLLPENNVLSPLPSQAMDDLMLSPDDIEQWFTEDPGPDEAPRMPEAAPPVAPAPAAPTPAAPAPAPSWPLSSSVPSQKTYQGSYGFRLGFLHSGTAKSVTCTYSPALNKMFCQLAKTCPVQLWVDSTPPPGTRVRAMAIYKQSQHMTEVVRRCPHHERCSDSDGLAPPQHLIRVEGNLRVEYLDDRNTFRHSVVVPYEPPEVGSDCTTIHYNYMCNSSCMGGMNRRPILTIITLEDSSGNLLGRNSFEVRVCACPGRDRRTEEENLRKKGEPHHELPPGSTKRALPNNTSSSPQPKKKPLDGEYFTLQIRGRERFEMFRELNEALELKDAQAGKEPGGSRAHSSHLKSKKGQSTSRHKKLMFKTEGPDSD

The target in the assay is Cellular tumor antigen p53 (Homo sapiens) (UniProt P04637). Description: Primary qHTS for small molecule compounds that upregulate eGFP-tagged delta133p53alpha (in N-terminal) cells. (AID 2060322). Further: nearly all actives have a fitted effect of over 75% in size.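 On activation: cells pre-induced with doxycycline then dosed without doxycycline; series mostly up to about 56 µM; 0% = DMSO vehicle and 100% = reference activator.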 Particulars: NCI-H358 eGFP-delta133p53alpha fluorescence, 24 h; activation: stronger effect = higher value. The text has this:
Assay Development and Screening Technology
National Center for Advancing Translational Sciences (NCATS),
National Institute of Health (NIH), Rockville, Maryland
Cellular senescence (CS) is one of the hallmarks of aging and age-related diseases. Senescent cells are characterized by an irreversible growth arrest, an increase in senescence-associated beta-galactosidase (SA-beta-gal) activity and p16INK4a expression, an activation of the DNA damage response pathways, and the emergence of a senescence-associated secretory phenotype (SASP).
Delta133p53alpha, a human/primate-specific p53 protein isoform, delays or inhibits the induction of CS and SASP in various types of human cells, including progeria-derived fibroblasts, primary normal astrocytes, and CD8+ T lymphocytes. Induction of delta133p53alpha with small molecule compounds may provide therapeutic opportunities for inhibition of senescence/SASP-associated pathologies in progeria syndromes, astrocyte-mediated neuroprotection in neurodegenerative diseases, and possibly prevention and treatment of a wider range of senescence- and aging-associated diseases.
Here we report the development and validation of a cell-based quantitative high throughput screening (qHTS) assay in 1,536-well format. This qHTS assay uses the NCI-H358 cell line with doxycycline-inducible expression of enhanced green fluorescent protein (eGFP)-tagged delta133p53alpha, which allows efficient and highly quantitative measurement of the protein levels.
PROTOCOL TABLE (as described by Inglese J, Shamu CE and Guy RK. 2007)
SEQUENCE No. (e.g., 1, 2, 3, etc.); […] (e.g., Cells, Incubation, Reagent, etc.); VALUE; DESCRIPTION.
1; Cells; 4uL; 800 doxycycline treated cells / well in doxycycline-free media, 1536-well black, clear-bottom low base Aurora microplates.
2; Compounds; 23 nL; Kalypsis pin tool (Wako) equipped with 1536-well pin heads, 5-azacytidine positive control.
3; Incubation; 24 hr; 37C, 5% CO2; 95% relative humidity.
4; Aspiration; 1x; BioTek EL406 washer dispenser (Agilent).
5; Fixing; 3.5% paraformaldehyde, BioTek EL406 washer dispenser (Agilent).
6; Washing; 1x PBS; BioTek EL406 washer dispenser (Agilent).
7; Nuclei staining; 1:1000 dilution of Hoechst 33342 (Thermofisher), BioTek EL406 washer dispenser (Agilent).
8; Incubation; 20 min; in the dark at room temperature.
9; Washing; 2x, 1x PBS (ThermoFisher), BioTek EL406 washer dispenser (Agilent).
10; Reagent; 10 uL; 1x PBS per well, sealed with clear adhesive tape.
NOTES (numbers refer to sequence numbers above).
1. NCI-H358 cells expressing eGFP-tagged delta133p53alpha were grown in T75 culture flasks and treated with doxycycline for 24h, at 10 ng/ml for eGFP-D133p53a cells (N-terminal cell) and 100 ng/ml for D133p53a-eGFP cells (C-terminal cells). Cells were trypsinized, counted using a Counted 3 Automated Cell Counter (Thermo Fisher), and diluted to a concentration of 200,000 cells/ml. A Multidrop Combi Reagent Dispenser (ThermoFisher) was used to dispense 800 cells/well in […] of doxycycline-free media, into 1536-well black/clear bottom low base plates (AuroraMicroplates).
2. After plating cells, 23 nl of compound library, DMSO vehicle control or positive control (5-azacytidine) were transferred by Pin Tool (Wako). The plate map layout was the same for each plate: (column 1) non-doxycycline treated cells + DMSO vehicle control; (column 2) doxycycline treated cells + DMSO vehicle control baseline; (column 3) doxycycline treated cells + positive control 57.5 uM final concentration 5-azacytidine; (column 4) doxycycline treated cells + serial dilution of 5-azacytidine, 16-point 1:2 titration spanning 1.8 nM to […] final concentration; (columns 5-48) doxycycline treated cells + titration of library compounds.
3. Cells were incubated at 37 °C, 5 % CO2, 95% RH with breathable metal lid for 24h.
4-10. […] After two washes, 10 ul of 1X PBS (Thermo Fisher) was dispensed to each well. Clear adhesive plate seals (VWR) were applied and plates stored at 4 °C.
11. […]
`Cn1c(=O)c(-c2c(Cl)cccc2Cl)cc2cnc(Nc3ccc(N4CCOCC4)cc3)nc21`: the activation was -42.1%. With `CC(NC(=O)c1ccccc1N=Cc1c(O)ccc2ccccc12)c1ccccc1` (stereo not given), the Potency was 43.2 µM (active). Turning to `O=C(c1ccc(Cl)cc1)N1CCN(c2ccc([N+](=O)[O-])c3ncccc23)CC1`, the activation was -9.46%. In the case of `CCNC(=O)CCCC=CC[C@@H]1[C@H](C=CC(O)CCc2ccccc2)[C@@H](O)C[C@@H]1O` (stereo not given in full), the activation is -2.33%. The same measure, in the same setting: the value for `CCN(CCO)CCCC(C)Nc1ccnc2cc(Cl)ccc12` (stereo not given) was 3.35% and 25.7% and 0.955%; that for `CN(C)C(=N)N=C(N)N` was 2.2%. Still for that read-out and setting: the value for `COC(=O)N(C)c1c(N)nc(-c2nn(Cc3ccccc3F)c3ncccc23)nc1N` was -15.8%; that for `COc1ccnc(CCc2nc3ncccc3[nH]2)c1` was -5.73%. Regarding `Cc1nc(C(=O)N2CCC[C@H]2Cc2nnc(-c3ccccc3)o2)c(-c2ccccc2F)s1`, the activation was 3.82%. Regarding `CC(C)C(=O)Nc1cccc(C(F)(F)F)c1`, the activation is -15.3%. Still for that read-out and setting: the value for `CC[N+](CC)(CCNC(=O)C(=O)NCC[N+](CC)(CC)Cc1ccccc1Cl)Cc1ccccc1Cl` was -9.6%.

Consider `c1ccc(Cc2ncc3c(n2)CCNCC3)cc1`, for which the activation was 7%. The same measure, in the same setting: the value for `CCOC(=O)c1sc(NC(=O)[C@H](C(C)C)n2c(=O)[nH]c3ccccc3c2=O)nc1C` was 14.3%. For the compound `O=C(O)CCc1ccc(NCc2cccc3c2CCCN3CCOc2ccccc2)cc1F`, the activation was 2.39%.

In the case of `CN[C@H](CC(=O)O)C(=O)O`, the activation is -12.8%. Same read-out and setting: the value for `CN(C)CCOC(c1ccccc1)c1ccc(Br)cc1` (stereo not given) was -6.21%; that for `N=C(N)c1ccc2nc(-c3cc(CC(=O)NC(CC(=O)O)C(=O)O)cc(-c4cc(S(N)(=O)=O)ccc4O)c3O)[nH]c2c1` (stereo not given) was -8.59%. As for `N#Cc1ccc(Nc2nc(-c3ccc(O)cc3O)cs2)cc1C(F)(F)F`, the Potency is 26.9 µM (active). Regarding `CN[C@@H]1CN(c2ccc3c(=O)c(C(=O)O)cn(-c4nccs4)c3n2)C[C@@H]1OC`, the activation is 8.83%.

With `Cc1nc(N)sc1-c1ccnc(Nc2ccc(N3CCOCC3)cc2)n1`, the Potency is 26.9 µM (active) and the activation was -1.52%. Turning to `OC[C@@H](O)[C@@H](O)[C@H](O)[C@H](O)CO`, the activation was -9.21%.

Consider `O=C(O)C[C@H]1CCC(=O)[C@@H]1C/C=C\CCOC1OC(CO)C(O)C(O)C1O` (stereo not given in full), for which the activation is -3.82%. Consider `S=C(NCc1ccc2c(c1)OCO2)N1CCN(c2ncnc3c2oc2ccccc23)CC1`, for which the activation was 8.81% and -14.3%.

For `Cn1c2cc(S(C)=O)sc2c2cnn(Cc3cccc(N)c3)c(=O)c21` (stereo not given), the activation was 15.5%. Still for that read-out and setting: the value for `COc1cc2c(cc1OC)CN(C(=O)[C@@H](NCc1ccncc1)C(C)(C)C)CC2` was 5.25%; that for `CC1OC(=O)C[C@@H]2C(C(=O)O)=CO[C@@H](O[C@H]3O[C@H](CO)[C@@H](O)[C@H](O)[C@H]3O)[C@H]12` (stereo not given in full) was -23.2%. Same read-out and setting: the value for `COc1cc(C(=O)NCc2ccc(OCCN(C)C)cc2)cc(OC)c1OC` was 1.67%. Consider `COc1ccc(NC(=O)c2ccc(C(=N)N(C)C)cc2)c(C(=O)Nc2ccc(Cl)cn2)c1`, for which the activation is -8.59%. Still for that read-out and setting: the value for `CCn1c(C(=O)N(C2CC2)C2CC2)cc2c3c(ncn3C)c(Nc3cc(C)n(C)n3)nc21` was -29.5%. As to `COCCOc1nc(-c2ccc(Cl)c(Cl)c2)n(-c2ccc(NC(=O)CCl)cc2)n1`, the Potency was 15.1 µM (active) and the activation was 36.6%. Turning to `Cc1cc(C)c(NC(=O)N(Cc2ccc3c(c2)Cc2ccccc2-3)C2CCCCCC2)c(C)c1`, the activation is 15.3%. Still for that read-out and setting: the value for `CCC(C)/C=C(C)/C=C/C1=CC2=C(Cl)C(=O)C(C)(OC(C)=O)C(=O)C2=CN1C(CCC(=O)O)C(=O)O` (stereo not given) was -13%; that for `CCOC(=O)C12CC1/C(=N/O)c1ccccc1O2` (stereo not given) was -19.2%. With `C=C(C)C1CC2(CO)C(=CC1=O)CCC(O)C2C` (stereo not given), the activation was -4.58%. In the case of `CCC(=O)O[C@]1(C(=O)SCF)[C@H](C)C[C@H]2[C@@H]3C[C@H](F)C4=CC(=O)C=C[C@]4(C)[C@@]3(F)[C@@H](O)C[C@@]21C`, the activation is 17.6% and 0.401%.

For `CC(=O)OC1CC2C(C)(C)C(=O)C=CC2(C)C2CC(=O)C3=C(CCC3C3=CC(O)OC3=O)C12C` (stereo not given), the activation was -12.2%. The same measure, in the same setting: the value for `Cn1c(=O)c2[nH]c(C3CCCC3)nc2n(C)c1=O` was 3.95%. On the same count and under the same terms, the value for `CC[C@@H]([C@H](C)O)n1ncn(-c2ccc(N3CCN(c4ccc(OCC5CO[C@@](Cn6cncn6)(c6ccc(F)cc6F)C5)cc4)CC3)cc2)c1=O` (stereo not given in full) was 7.66%.
